Drawing on PubChem BioAssay (NCI), this text covers growth for seven molecules.

Assay in all cases: NCI-60 one-dose screen, 48 h (100 = growth as untreated, 0 = no growth, -100 = all killed)
What all share (settings): 10 µM unless noted

In experiment [1] the test system is NCI-H23 lung.
The subject of experiment [2] is NCI-H226 lung.
In experiment [3] the test system is NCI-H322M lung.
For experiment [4], the system named is HOP-62 NSCLC.
For experiment [5], the system named is NCI-H460 lung.
Experiment [6] relates to NCI-H522 lung.
The subject of experiment [7] is A549/ATCC NSCLC.
Experiment [8] relates to 786-0 renal.
Experiment [9] relates to COLO 205 colon.
Experiment [10] concerns DU-145 prostate.
Experiment [11] has as its system K-562 leukemia.
Experiment [12] concerns MALME-3M melanoma.
Experiment [13] has as its system MDA-MB-231 breast.
Experiment [14] deals with RXF 393 renal.
In experiment [15] the test system is SF-268 CNS.
In experiment [16] the test system is SF-295 CNS.
For experiment [17], the system named is SF-539 CNS.
Experiment [18] relates to UACC-257 melanoma.
Experiment [19] concerns M14 melanoma.

The panel holds about 83,000 compounds, 20% with a hit somewhere; the sample as a whole holds those more often.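 Assay: single dose, 48 h. Readout: percent growth (0 = no net growth; negative = cell death). Active: <10.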 A number with no mark means an inactive call. The source made the active and inactive calls.

With `NS(=O)(=O)c1ccc(Nc2cc(-c3ccccc3)nc(SCC(=O)c3ccccc3)n2)cc1`, the growth in [1] is 92.5%; in experiment [2] it was 92.8%; in [3], 90.4%; in [4] it was 106%; in experiment [5], 103%; in experiment [6], 98.6%. Further, the growth is 98.8% in experiment [7]; 96.9% in experiment [8]; 116% in experiment [9]; 103% in experiment [10]; 98.1% in experiment [11]; 93% in [12]. Also, the growth was 92.9% in experiment [13]; 94.9% in experiment [14]; 97.1% in [15]; 99.6% in [16]; 101% in experiment [17]; 99% in experiment [18]. The growth in experiment [19] is 98.4%.
In the case of `COc1ccc(NCc2cn(-c3ccc(C(=O)O)cc3)nc2-c2cc(C(F)(F)F)cc(C(F)(F)F)c2)cc1`, the growth in experiment [1] was 104%; in experiment [2], 107%; in experiment [3] it was 94%; in experiment [4], 104%; in [5] it was 93.6%; in experiment [6] it was 94.4%. Also, the growth in experiment [7] is 87.7%; in experiment [8], 102%; in [9] it was 110%; in [10], 103%; in experiment [11] it was 90.5%; in experiment [12], 86.8%. Moreover, the growth is 101% in experiment [13]; 111% in experiment [14]; 99.2% in experiment [15]; 102% in experiment [16]; 86.5% in [17]; 105% in [18]. In addition, the growth in experiment [19] was 96.4%.
Regarding `O=C(Nc1nc2ccc([N+](=O)[O-])cc2s1)Nc1ccccc1Br`, the growth is 9.86% (active) in experiment [1]; 38.4% in experiment [2]; 27.6% in [3]; 91.2% in experiment [4]; 27.4% in experiment [5]; 26.5% in experiment [6]. In addition, the growth in experiment [7] is 49.4%; in [8], 70%; in [9], 55.3%; in experiment [10], 46.5%; in experiment [11], 20.7%; in [12], 14.6%. Moreover, the growth in experiment [13] is 72.7%; in experiment [14], 62.2%; in experiment [15], 38.3%; in experiment [16], 38.1%; in [17], 39.9%; in experiment [18], 30.4%. In experiment [19], the growth was 54.5%.
`CN1CCN(c2nc(-c3csc(-c4ccccc4)n3)cc3ccccc23)CC1`: the growth is 66.7% in experiment [1]; 97.7% in experiment [2]; 72.9% in experiment [3]; 70.2% in experiment [4]; -26.1% (active) in experiment [5]; 37.1% in experiment [6]. Moreover, the growth was 53.8% in [7]; 46.4% in experiment [8]; -84.4% (active) in experiment [9]; 30.8% in experiment [10]; -35.1% (active) in [11]; 49% in experiment [12]. Also, the growth is 38.4% in experiment [13]; -4.62% (active) in [14]; 53% in experiment [15]; 74.7% in experiment [16]; 57.5% in [17]; 46.6% in [18]. For the same molecule, the growth in [19] was -70.8% (active).
As to `COc1ccc(C(=O)Nc2ncc(Cc3ccccc3Cl)s2)cc1`, the growth in [1] was 17.9%; in experiment [2], 31.7%; in [3] it was 54.3%; in [4], 39.2%; in experiment [5], 2.79% (active); in experiment [6], -37.3% (active). The growth in [7] is 24.3%; in experiment [8], 28.9%; in [9], -48.3% (active); in [10], 18.2%; in experiment [11] it was 7.56% (active); in [12], 57.1%. Also, the growth in experiment [13] was 24.9%; in experiment [14], -2.13% (active); in [15] it was 43.3%; in experiment [16], 7.7% (active); in [17], 2.11% (active); in experiment [18], 67%. The growth in [19] was 15.5%.
For `COC(=O)c1[nH]nc2c1C1(C(=O)c3cccc4cccc1c34)C(C#N)=C(N)O2` (stereo not drawn), the growth is 95% in experiment [1]; 91.8% in experiment [2]; 94.1% in [3]; 97.5% in [4]; 105% in experiment [5]; 100% in experiment [6]. For the same molecule, the growth was 98.2% in experiment [7]; 99.5% in experiment [8]; 110% in experiment [9]; 104% in experiment [10]; 91.2% in [11]; 103% in experiment [12]. Besides, the growth is 91.4% in [13]; 93.5% in experiment [14]; 84.1% in experiment [15]; 104% in [16]; 101% in experiment [17]; 103% in experiment [18]. In addition, the growth in [19] is 108%.
For `O=C(Nc1nc2ccc([N+](=O)[O-])cc2s1)Nc1ccccc1Cl`, the growth was 9.48% (active) in [1]; 30.7% in experiment [2]; 52.2% in experiment [3]; 28.2% in [4]; 20.1% in experiment [5]; 0.0093% (active) in [6]. Also, the growth was 30.2% in [7]; 48.5% in experiment [8]; 39.8% in [9]; 40.2% in [10]; 20.6% in [11]; 12.1% in [12]. For the same molecule, the growth in [13] is 47.5%; in experiment [14], 49.2%; in experiment [15] it was 41.7%; in experiment [16] it was 48.5%; in experiment [17], 54.7%; in [18], 23.2%. Also, the growth in experiment [19] is 45.1%.
